Only some compounds are listed: those with a hit (about 2.4% of all), similar ones and a draw of the others.
FEN1 inhibitor: human FEN1 inhibition | Recombinant FEN1 flap cleavage, fluorescence, 15 min | 0.35% of 390,000 active | Potency, µM (highest dose often 114 µM), without a hit: at the highest dose activity change, negative = inhibition, most hits filed as inhibitors | AID 588795; note: % is set by controls: 0 for no effect and ±100 for the full control effect; nearly all actives have a fitted effect of over 65% in size
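With each library titrated from low to high concentration, compounds met 10 nM FEN1 for 15 min at room temperature before 50 nM substrate was added; readings at 0 and 15 min fed four-parameter Hill curve fits.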
WRN inhibitor: inhibitors of human WRN helicase. Potency, µM (series often up to 114 µM), for inactives: top-dose activity change, negative = inhibition, actives largely listed as inhibitors. WRN helicase unwinding, fluorescent forked duplex, kinetic. 0.46% of 360,000 active. Q14191; note: % is set by controls: 0 for no effect and ±100 for the full control effect; nearly all actives have a fitted effect of over 55% in size
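Screening of the MLSMR collection measured strand separation of a quenched forked DNA duplex (100 nM) by 20 nM WRN with 2 mM ATP, all final. Compounds were preincubated with enzyme 15 min at room temperature.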
POLB inh: inhibitors of human DNA polymerase beta | 1.3% of 340,000 active | AID 485314 | Potency, µM (series often up to 114 µM), for the others: at the top dose activity change, negative = inhibition, most hits filed as inhibitors | P06746 | Pol beta primer extension/strand displacement, fluorescence kinetic; note: % is set by controls: 0 for no effect and ±100 for the full control effect
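Preincubation: enzyme (10 nM) with compound, 15 min, RT. Reaction: substrate added to 50 nM final. Reads: 0 and 10 min. Analysis: normalized, Hill fit.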
Pol kappa inh: inhibitors of human DNA polymerase kappa; Q9UBT6; 0.53% of 400,000 active; Potency, µM (top dose mostly 107 µM), for the others: at the top dose activity, negative = inhibition, actives largely listed as inhibitors; AID 588579; purified Pol kappa, fluorescent DNA synthesis assay, 10 min; note: % is set by controls: 0 for no effect and ±100 for the full control effect
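Kinetic fluorescence screen: compound preincubated 15 min RT with 10 nM enzyme; 50 nM substrate (final) initiates; reads at 0/10 min.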
POLI inh: blocks human DNA polymerase iota activity | Q9UNA4 | Pol iota fluorescent replication assay, 10 min | Potency, µM (titrated, usually from 115 µM), for the others: at the top dose activity, negative = inhibition, hits mostly inhibitors | 1% of 390,000 active
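Fluorescent replication assay read twice, at 0 min and 10 min after adding 50 nM (final) substrate. Enzyme (10 nM) and compounds were first incubated 15 min at room temperature; enzyme-free buffer wells were negative controls.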
Pol eta inh: DNA polymerase eta (human) inhibition. Q9Y253. recombinant Pol eta, fluorescent DNA replication assay. Potency, µM (top dose mostly 114 µM), for the others: at the highest dose activity change, negative = inhibition, usual class: inhibitors. 1.2% of 390,000 active; note: % is set by controls: 0 for no effect and ±100 for the full control effect
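Fluorescent replication assay: 50 nM final substrate added after a 15 min room-temperature compound preincubation with 10 nM enzyme. Signal taken at 0 min and again at 10 min.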
* = called active by the depositor; i = inactive; ? = inconclusive; . = not tested or not shown; ! = a repeat was not active; [ ] = another dose, or the depositor's remark. Calls come from the whole dose curve; as a rule, active = well fitted curve in the direction sought with a large enough effect; inconclusive = small, poorly fitted or top-dose-only effect, or another doubt; inactive = no such curve, though single readings can be large; an effect the other way counts as inactive or inconclusive. Potency is the fitted concentration of half-maximal effect.

SMILES	FEN1 inhibitor	WRN inhibitor	POLB inh	Pol kappa inh	POLI inh	Pol eta inh
CC(C)(C)n1ncc2c(=O)n(Cc3ccccc3SC(F)(F)F)cnc21	-26%	.	.	4%	9%	.
COc1cccc2c1C(=O)c1c(O)c3c(c(O)c1C2=O)C[C@@](O)(C(=O)CO)C[C@@H]3O[C@H]1C[C@H](N)[C@H](O)[C@H](C)O1	-9%	56µM*	8.9µM*	27µM*!	-10%	45µM*
O=C1C2C(C(=O)N1Cc1ccco1)C1C=CC2C12CC2 (stereo unspecified)	11%	-5%	10%	17%	-3%	-10%
Cc1ccc(C(=O)n2nc(-c3ccco3)nc2N)cc1	-2%	-20%	13%	-22%	-28%	-6%
CC(=O)Oc1cc2c3c(c1)/C(=C1/SC(=S)NC1=O)C(=O)N3C(C)(C)C=C2C	?	?	?	-22%	?	79µM*
Cc1c(C(=O)OC(C)C)sc(NC(=O)C2c3ccccc3Oc3ccccc32)c1C(=O)OC(C)C	-11%	.	?	?	89µM*	-15%
Cc1ccc(S/C=C\C(=O)c2ccccc2)cc1	-8%	-15%	21%	-23%	79µM*	-14%
COC(=O)c1c(NC(=O)c2ccc(Br)s2)sc2c1CCC2	-8%	?	2%	-14%	?	-14%
O=C(COC(=O)c1ccc(S(=O)(=O)N2CCCC2)cc1)NCc1ccco1	-9%	-5%[11.6 µM]	?	?	50µM*	?
Cc1ccc(N)c(Cl)c1	.	.	.	14%[60.1 µM]	.	.
Cc1ccc(C(=O)NCc2ccco2)cc1S(=O)(=O)N1CCCCC1	-8%	-23%[57.1 µM]	40µM*	?	?	?
O=C(C[n+]1ccncc1)c1ccc2ccccc2c1	1%	.	.	-14%	53%	.
O=C(CNC(=O)c1cccc(S(=O)(=O)N2CCc3ccccc32)c1)Nc1ccccc1Br	2%	0%	.	-3%	0%	-11%
C[C@@H]1NC(=O)c2cc([N+](=O)[O-])cc(I)c2NCCCC[C@@H](C(N)=O)NC(=O)[C@H](CCC(=O)O)NC1=O	1%	-12%	0%	?	40µM*	22µM*
COc1ccc(N=C2S/C(=C\c3ccc(OCC(=O)O)cc3)C(=O)N2CCc2c[nH]c3ccccc23)cc1	-13%	?	4µM*	16µM*	?	-19%
COc1ccc(OC)c(CCNC(=O)CSc2ccsc2[N+](=O)[O-])c1	9%	-22%[57.1 µM]	-11%	?	45µM*	40µM*
Cc1ccccc1-c1nc(Nc2ccncc2)c2ccccc2n1	.	.	.	-18%[60.1 µM]	.	.
O=Cc1ccc(CS)cc1	10%	.	.	-9%	5%	.
CCCC(=O)N(C)c1ccc(/C=C2\C=Cc3ccccc32)cc1	-8%	.	.	-6%	0%	.
Brc1ccc(C2Nc3cccc4cccc(c34)N2)o1	28µM*	-21%[57.1 µM]	7%	-5%	?	-8%
NS(=O)(=O)c1ccc(NC(=O)COc2cccc3ccccc23)cc1	-2%	?	-19%	-6%	89µM*	79µM*
C#CCOCCOCCOCCNc1nc(N2CCN(C(=O)Cn3cc(CCO)nn3)CC2)nc(N2CCN(C(=O)[C@H]([C@@H](C)CC)n3cc(CCCN=C(N)N)nn3)CC2)n1	1%	-6%	.	8%	12%	-19%
O=C(O)Cc1ccc(C(=O)CSc2ccccc2)s1	-32%	?	16µM*	?	25µM*	20µM*
Cc1ccc(NC(=O)CN2C(=O)N/C(=C/c3ccc(C)o3)C2=O)cc1	0%	-13%	0%	-5%	-11%	-2%
O=c1c(O)c(-c2cc(O)c(O)c(O)c2)oc2cc(O)ccc12	.	.	.	0.24µM*	.	.
SMILES	FEN1 inhibitor	WRN inhibitor	POLB inh	Pol kappa inh	POLI inh	Pol eta inh
O=C(CN1C(=O)CC(c2ccco2)Sc2ccccc21)Nc1ccccc1F (stereo unspecified)	-7%	?	-18%	-21%	45µM*	?
COc1ccc(CNc2cc(-c3ccccc3C)ncn2)c(OC)c1	.	.	.	-7%[60.1 µM]	.	.
O=C(Nc1ccccc1Cl)c1ccc2nccnc2c1	-17%	-2%[11.6 µM]	36%	?	?	?
CCn1cc(C(=O)NN)c(=O)c2cc(F)c(N3CCOCC3)cc21	?	89µM*	45%	-16%	?	?
COc1ccc(/C=N/NC(=O)c2ccc(Br)o2)cc1Cn1cc([N+](=O)[O-])cn1	-6%	10%	-21%	-2%	27%	-3%
O=C(CBr)c1ccc(Oc2ccc(C(=O)C[n+]3ccccc3Cl)cc2)cc1	?	.	.	-7%	?	.
O=c1[nH]c(/C=C\c2cccc(O)c2)nc(O)c1[N+](=O)[O-]	10%	-12%	-25%	-4%	?	-18%
CCOc1ccc(NC(=O)CSc2nnc(-c3ccccc3)n2N)cc1	-5%	-21%	22µM*	-14%	-1%	?
COCc1cc(/C=N\NC(=O)c2ccc(Cl)cc2)ccc1OC	1%	-4%	23%	-6%	146%	-12%
Cc1ccc(-c2csc3ncnc(SCc4ccc(C(=O)O)cc4)c23)cc1	-20%	-5%[11.6 µM]	?	7%	-24%	79µM*
COc1ccc(-c2cc(=O)c3c(O)cc(O[C@H]4OC(COC5OC(C)C(O)C(O)[C@H]5O)C(O)C(O)C4O)cc3o2)cc1O (stereo partly specified)	.	.	.	20µM*	.	.
[O-][n+]1onc2c1CCC(=N/O)/C2=N\Nc1ccccc1	.	.	40µM*	.	.	.
O=C(NCc1cccnc1)c1nn(-c2ccc(F)cc2)nc1CO	0%	.	-4%	-15%	20%	-10%
O=C(c1ccc(Cl)c(S(=O)(=O)Nc2ccccc2C(=O)N2CCc3ccccc3C2)c1)N1CCc2ccccc2C1	-6%	-9%[11.6 µM]	13%	-33%	32%	40µM*
c1ccc2c(Nc3nc(-c4ccncc4)nc4ccccc34)cccc2c1	3%	-12%	27%	0%	12%	-11%
CN(C)c1ccc(/C=C/c2cc[n+](C)cc2)cc1	?	79µM*	-1%	-20%	3%	-23%
COc1ccc(-n2c(=O)c3c4c(sc3n(CC(=O)N3CCCCC3C)c2=O)CCC4)c(OC)c1 (stereo unspecified)	11%	.	-18%	-8%	-10%	-13%
CCCC(C)NC(=O)c1c2c(nc3ccccc13)CCC2 (stereo unspecified)	-1%	-3%[11.6 µM]	18µM*	?	?	?
Cc1cc(=O)oc2cc(OCc3ccc(C(=O)OCC(=O)N(C)C4CCS(=O)(=O)C4)cc3)ccc12 (stereo unspecified)	-12%	-8%	?	-12%	-11%	-17%
CC1=C(c2ccc(Cl)cc2)S(=O)(=O)N=C1N1CCN(c2cccc(C)c2)C(C)C1 (stereo unspecified)	-2%	.	-16%	-13%	?	-17%

Compound activity (PubChem)
